# High-throughput results: PubChem BioAssay, National Center for Advancing Translational Sciences (NCATS)
# Shiga toxin inh = blocks Shiga toxin action in Vero cells. Vero cells, Shiga toxin protein synthesis inhibition reporter. AID 2315. inhibition, % at 38.7 µM. hit rate 9.2% among 290,000; in the data active means inhibition mostly above about 28%, no sharp cut-off; inactive means mostly below about 43%; further: 0% is about no effect
# LmPK inh = LmPK (Leishmania mexicana) enzyme inhibition; purified LmPK, Kinase-Glo ATP luminescence, 1 h; hit rate 0.37% among 290,000; Potency, µM (highest dose often 57.5 µM), for the others: top-dose activity change, negative = inhibition, actives largely listed as inhibitors; Q27686; AID 1721; further: potency means the concentration at half of the fitted maximal effect; on the % scale 0 is the no-effect control and ±100 the full control effect
# Target sequence (Q27686 whole entry, looked up): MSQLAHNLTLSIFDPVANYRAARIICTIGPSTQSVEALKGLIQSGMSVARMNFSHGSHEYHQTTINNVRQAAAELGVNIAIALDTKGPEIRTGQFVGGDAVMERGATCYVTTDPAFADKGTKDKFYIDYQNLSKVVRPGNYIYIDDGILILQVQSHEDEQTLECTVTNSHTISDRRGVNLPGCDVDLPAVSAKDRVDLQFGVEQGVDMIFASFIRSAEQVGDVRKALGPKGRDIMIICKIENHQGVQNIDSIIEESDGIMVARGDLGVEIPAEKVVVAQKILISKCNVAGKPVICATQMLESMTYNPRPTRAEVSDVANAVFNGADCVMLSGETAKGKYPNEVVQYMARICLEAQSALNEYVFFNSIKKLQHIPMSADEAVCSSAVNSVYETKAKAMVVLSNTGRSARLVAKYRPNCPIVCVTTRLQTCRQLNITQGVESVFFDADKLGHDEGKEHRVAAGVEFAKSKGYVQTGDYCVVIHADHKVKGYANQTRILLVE
#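 Purified LmPK (0.1 nM) converted ADP (0.1 mM) to ATP with PEP (0.5 mM) in imidazole buffer pH 7.2 with KCl and MgCl2, 1 h at room temperature. ATP was read by Kinase-Glo luminescence; data normalized to uninhibited and no-enzyme controls.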
# Pf growth 96h = P. falciparum growth inhibition at 96 hours | AID 504834 | P. falciparum luciferase reporter growth, 96 h | hit rate 6.9% among 320,000 | Potency, µM (titrated, usually from 28.7 µM), for inactives: at the highest dose activity change, negative = inhibition, hits mostly inhibitors; further: potency means the concentration at half of the fitted maximal effect; on the % scale 0 is the no-effect control and ±100 the full control effect
#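 96 h incubation, 37 C, 5% CO2, of luciferase-reporter P. falciparum-infected RBCs (2% hematocrit, 0.05% parasitemia final) with test compounds; endpoint luminescence.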
# Cycloheximide cs = counter-screen hit for Shiga toxin inhibitors, cycloheximide; cell reporter, cycloheximide protein synthesis inhibition counterscreen; max response, %; hit rate 12% among 300,000; in the data active means max response mostly above about 13%, no sharp cut-off; inactive means mostly below about 14%; further: read at 38.3 µM for the half of the compounds with a filed dose; 0% is about no effect
# Pf growth 48h = inhibits P. falciparum growth in the first generation, 48 h; P. falciparum luciferase growth in erythrocytes, 48 h; Potency, µM (series often up to 28.7 µM), for inactives: at the highest dose activity change, negative = inhibition, actives largely listed as inhibitors; hit rate 5.9% among 310,000; AID 504832; further: potency means the concentration at half of the fitted maximal effect; on the % scale 0 is the no-effect control and ±100 the full control effect
#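 Firefly luciferase activity from engineered P. falciparum reports growth; inhibitors lower the luminescent signal. Cultures contained 2% hematocrit erythrocytes at 0.1% final parasitemia.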
# Starred values were filed as active, the others as inactive; i = inactive; ? = inconclusive; . = no result shown. Compounds with a hit are over-represented: about 22% of the library has one in this group of screens. Unless noted, the call rests on the fitted dose curve; in most records, active means well fitted inhibition curve with a large enough effect; inconclusive means small, poorly fitted or top-dose-only effect, or another doubt; inactive means no such curve, though single readings can be large or run the other way.
SMILES,Shiga toxin inh,LmPK inh,Pf growth 96h,Cycloheximide cs,Pf growth 48h
CCn1cc(CN2CCC(n3nccc3NC(=O)CCc3ccccc3)CC2)cn1,-11,-5%,33%,6,-15%
CCOC(=O)C(C(=O)NCc1cccc(OC)c1)c1ncc(C(F)(F)F)cc1Cl (centres undefined),-26,3%,?,-5,2%
CC(C)OC(=O)CSc1nnc2c(n1)[nH]c1ccc(F)cc12,-14,-1%,13µM*,-2,5.9µM*
NNC(=O)c1cc(-c2cccs2)nc2ccccc12,-6,5%,-19%,1,?
Cc1ccccc1-n1c(O)c(/C=N/NC(=O)c2ccccc2O)c(=O)[nH]c1=S,76*,7%,23%,46*,9%
CCN(CC)S(=O)(=O)c1cc(NC(=O)CCNC(=O)c2ccco2)ccc1C,-4,6%,6.6µM*,1,9.3µM*
CCOC(=O)CSc1nc2ccc(C)cc2cc1C#N,80*,5%,.,59*,228%
Cc1ccc(OCCn2c(CCNC(=O)C(C)C)nc3ccccc32)cc1,-16,4%,19%,-2,17%
CCOC(=O)Cn1nnnc1C(CC)N(Cc1ccccc1)Cc1cc2cc(C)ccc2[nH]c1=O (centres undefined),-18,7%,?,-4,.
CCOc1ccc(CCNC(=O)C(C)n2nc(C)c3c(C)n(-c4ccccc4)nc3c2=O)cc1 (centres undefined),-4,-6%,13µM*,-7,?
CCn1c(SCC(=O)OC(C)C)nnc1-c1ccccc1OC,-14,-6%,35%,12,-20%
Cc1c(Cl)cccc1NC(=S)NCc1cccn1C,-9,-2%,-8%,52*,8%
CCc1c(C)sc(NC(=O)CC#N)c1C#N,-13,-3%,0.83µM*,4,-2%
CC(=O)Oc1ccc(N(C(C)=O)S(=O)(=O)c2cccs2)c2ccccc12,-9,4%,.,-4,4.1µM*
O=C(/C=C/c1ccco1)Oc1cc(Br)cc(/C=N/NC(=O)c2ccccc2O)c1,22,6%,30%,39*,1.9µM*
CCOC(=O)C1CCN(C(=O)c2cc3c(=O)n4ccccc4nc3s2)CC1,35,-8%,?,23*,16%
CCOC(=O)CSc1ncnc2c1cnn2-c1ccccc1,31,-3%,14%,-3,12%
CC(C)C(C)(C#N)NC(=O)CSc1nc2scc(-c3ccc(F)cc3)c2c(=O)n1Cc1ccccc1 (centres undefined),-1,4%,4.7µM*,0,9.3µM*
O=C(Nc1ccc2c(c1)OCCO2)c1coc2ccccc2c1=O,60*,7.9µM*,i,48*,51%
COc1cc(C2C(C(=O)OC(C)C)=C(C)Nc3[nH]c(=O)[nH]c(=O)c32)ccc1O (centres undefined),6,1%,-3%,0,1%
CCOC(=O)c1cc(C)nc(Sc2ccc(C)cc2)c1C#N,40,2%,-10%,8,-20%
CCCCCC1=C(C(=O)OC)C(C(=O)OCC)N(S(=O)(=O)C(F)(F)F)c2ccccc21 (centres undefined),-4,.,.,-3,.
Cc1ccc(NC(=O)c2ccc(CSc3nnnn3C)cc2)cc1,141*,4%,81%,37*,184%
CCOCCn1c(CN(Cc2ccccc2)Cc2ccccc2)nc2c1c(=O)n(C)c(=O)n2C,-5,9%,1.3µM*,-9,.
CN(N)c1ccc2c(C(F)(F)F)cc(C(F)(F)F)nc2n1,-21,1%,3%,-4,-9%
SMILES,Shiga toxin inh,LmPK inh,Pf growth 96h,Cycloheximide cs,Pf growth 48h
COc1ccc(/C=N/NC(=O)c2nc(-c3ccccc3)cc(-c3ccccc3)n2)cc1OC,28,7%,2.3µM*,-2,?
Cc1nn(-c2ccc(N3CCOCC3)nn2)c(C)c1CCC(=O)NCc1ccccc1F,-3,6%,?,6,-16%
O=C(CCNC(=O)c1ccc([N+](=O)[O-])cc1)Nc1nc2ccccc2[nH]1,.,.,16%,.,-14%
Nc1nc(-c2nc3ccccc3[nH]2)cs1,70*,?,-8%,33*,79%
COc1cccc(C(=O)Nc2cccc(-c3ccc(N4CCOCC4)nn3)c2)c1OC,.,.,0%,.,?
C[C@@H]1C(=O)NC2=Nc3cccc(Cl)c3CN21,.,.,10%,.,8%
CN(c1ccccc1)S(=O)(=O)c1ccc(C(=O)NCC(c2ccco2)N2CCCCC2)cc1 (centres undefined),.,.,7.4µM*,.,?
COc1ccc(CC(=O)N2CC(C)CC(C)C2)cc1 (centres undefined),4,0%,-25%,3,.
O=C(C(=C1N(Cc2ccc(Cl)nc2)CCN1Cc1ccc(Cl)nc1)[N+](=O)[O-])C(Cl)Cl,-8,-5%,-1%,8,.
CC(=O)N1CCOc2ccc(S(=O)(=O)N3CCC(C(=O)NCc4ccc(F)cc4)CC3)cc21,0,-1%,?,10,?
CS(=O)(=O)N(CC(=O)NCCC1=CCCCC1)c1ccc2c(c1)OCO2,-19,-8%,-5%,-2,4.1µM*
Cc1ccc(C(C#N)c2ccc3c(C(F)(F)F)cc(C(F)(F)F)nc3n2)cc1 (centres undefined),-17,-12%,1.7µM*,-3,?
O/N=C/c1ccc2ccccc2c1,56,1%,44%,21*,30%
COc1ccc(N2CC(C)Cn3c2nc2c3c(=O)n(Cc3ccccc3)c(=O)n2C)c(OC)c1 (centres undefined),3,8%,8.3µM*,-3,?
O=C(COC(=O)c1cccnc1Nc1ccccc1F)NC1CC1,28,-1%,41%,14*,12%
COc1ccc(N(CC(=O)NCCC2=CCCCC2)S(C)(=O)=O)cc1,18,6%,.,10,-5%
CCOC(=O)c1ccc(NC(=O)c2nc(SC)ncc2Cl)cc1,2,-4%,?,6,-29%
CCO[C@@H]1OC(C(=O)N2CCN(Cc3ccc4c(c3)OCO4)CC2)=C[C@H](C2CCCCC2)[C@H]1CCCO,-9,3%,0.93µM*,1,?
NNc1ncnc2scc(-c3ccc(Cl)cc3)c12,14,-4%,?,-3,?
CCCn1c(SCC(=O)N2CCN(C(C)=O)CC2)nc2sc3c(c2c1=O)CCC3,-14,1%,13µM*,-4,?
COc1ccc(Nc2n[nH]c(C)c2[N+](=O)[O-])cc1,100*,-1%,0%,32*,64%
O=C(Nc1ccc(Cc2nc3ccccc3s2)cc1)c1ccncc1,-6,2%,?,10,-20%
Cc1ccc(NC(=O)c2noc3c2CCc2ccccc2-3)cc1,47*,-1%,19%,34*,.
O=C(Nc1ccc(Br)cc1)c1ccccc1CC[N+](=O)[O-],42,5%,-9%,-2,?
CC(C)c1cc(C(=O)N/N=C/c2c[nH]c3ccccc23)n[nH]1,53*,-2%,-2%,17*,3%
CN(C)S(=O)(=O)c1ccc(C(=O)NCCOc2ccccc2)cc1,83*,0%,.,40*,143%
